PubChem BioAssay (EPA / NIEHS)
More than one record can exist for a structure, and the calls need not agree. Active and inactive are the calls of the source. The calls were made as follows: active = hit-call score of the fitted dose curve at least 0.9, where 1 is the maximum; inactive = score below 0.9.

What was measured:
[1] = read-out: Vascular endothelial growth factor receptor 2 (Homo sapiens) (UniProt P35968); assay: BSK_4H_VEGFRII: BioMAP Diversity Plus: 4H Assay for Vascular endothelial growth factor receptor 2 (VEGFR2) Biomarker Activity (AID 2283031); settings: primary human endothelial cells (HUVEC); actives raise or lower the signal;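 as to AC50: cell-surface VEGFR2 protein level quantified by ELISA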
Procedure, shortened: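 Primary human umbilical vein endothelial cells (4H system), 24 h exposure; cell-surface VEGFR2 measured by ELISA. Bidirectional fitting versus DMSO; cytotoxicity checked in parallel by SRB total-protein staining.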

[2] = read-out: Vascular cell adhesion molecule 1 (VCAM1), VCAM1 (gene 7412); assay: BSK_4H_VCAM1: BioMAP Diversity Plus: 4H Assay for Vascular cell adhesion molecule 1 (VCAM1) Biomarker Activity (AID 2283033); settings: primary human endothelial cells (HUVEC); actives raise or lower the signal
Procedure, shortened: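 Chemicals are added to primary human umbilical vein endothelial cells. After 24 h, VCAM-1 levels are measured by ELISA. Values come from bidirectional fitting referenced to DMSO.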

[3] = read-out: Interferon-gamma inducible Protein 10 (IP10), CXCL10 (gene 3627); assay: BSK_BE3C_IP10: BioMAP Diversity Plus: BE3C Assay for Interferon-gamma inducible Protein 10 (IP10) Biomarker Activity (AID 2283034); settings: primary human bronchial epithelial cells; actives raise or lower the signal
Procedure, shortened: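 IP-10 quantified by ELISA serves as the endpoint. Cells: primary human bronchial epithelium, read 24 h after compound addition. Activity is derived by bidirectional fitting with DMSO as negative control.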

[4] = read-out: Monokine induced gamma interferon (MIG), CXCL9 (gene 4283); assay: BSK_BE3C_MIG: BioMAP Diversity Plus: BE3C Assay for Monokine induced gamma interferon (MIG) Biomarker Activity (AID 2283035); settings: primary human bronchial epithelial cells; actives raise or lower the signal
Procedure, shortened: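 hu bronchial epithelial 1° cells, 24 h cpd; MIG by ELISA; bidirectional fit, DMSO = baseline.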

[5] = read-out: Transforming growth factor beta 1 (TGFb1), TGFB1 (gene 7040); assay: BSK_BE3C_TGFb1: BioMAP Diversity Plus: BE3C Assay for Transforming growth factor beta 1 (TGFb1) Biomarker Activity (AID 2283036); settings: primary human bronchial epithelial cells; actives raise or lower the signal
Procedure, shortened: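 Bronchial epithelial primary cells are treated with test chemical, then TGF-b1 is quantified by ELISA after 24 hours. Values derive from bidirectional fitting against DMSO, with cytotoxicity checked by SRB staining in parallel cultures.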

[6] = read-out: Plasminogen activator inhibitor-1 (PAI1), SERPINE1 (gene 5054); assay: BSK_BE3C_PAI1: BioMAP Diversity Plus: BE3C Assay for Plasminogen activator inhibitor-1 (PAI1) Biomarker Activity (AID 2283037); settings: primary human bronchial epithelial cells; actives raise or lower the signal
Procedure, shortened: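 Values derive from bidirectional fitting against DMSO baseline of PAI-1 levels, measured by ELISA in human bronchial epithelial cells 24 h after compound addition.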

[7] = read-out: urokinase plasminogen activator (uPA), PLAU (gene 5328); assay: BSK_BE3C_uPA: BioMAP Diversity Plus: BE3C Assay for urokinase plasminogen activator (uPA) Biomarker Activity (AID 2283038); settings: primary human bronchial epithelial cells; actives raise or lower the signal
Procedure, shortened: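 Primary human bronchial epithelial cells, uPA measured by ELISA 24 h after dosing. Bidirectional change relative to DMSO; cytotoxicity checked in parallel cultures by sulforhodamine B total-protein staining.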

[8] = read-out: Urokinase-type plasminogen activator receptor (uPAR), PLAUR (gene 5329); assay: BSK_BE3C_uPAR: BioMAP Diversity Plus: BE3C Assay for Urokinase-type plasminogen activator receptor (uPAR) Biomarker Activity (AID 2283039); settings: primary human bronchial epithelial cells; actives raise or lower the signal
Procedure, shortened: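 Steps: dose human primary bronchial epithelial cells, incubate 24 h, measure uPAR by ELISA, then fit gain- or loss-of-signal response bidirectionally relative to DMSO.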

[9] = read-out: Interleukin-6 (IL6), IL6 (gene 3569); assay: BSK_CASM3C_IL6: BioMAP Diversity Plus: CASM3C Assay for Interleukin-6 (IL6) Biomarker Activity for (AID 2283040); settings: primary human coronary artery smooth muscle cells; actives raise or lower the signal
[10] = read-out: Tissue plasminogen activator (tPA), PLAT (gene 5327); assay: BSK_BE3C_tPA: BioMAP Diversity Plus: BE3C Assay for Tissue plasminogen activator (tPA) Biomarker Activity (AID 2283041); settings: primary human bronchial epithelial cells; actives raise or lower the signal
Procedure, shortened: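 Gain- or loss-of-signal in tPA, measured by ELISA, derived by bidirectional fitting against DMSO. Cells: human primary bronchial epithelial; read at 24 h after chemical dosing.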

[11] = read-out: Interleukin-8 (IL8), CXCL8 (gene 3576); assay: BSK_CASM3C_IL8: BioMAP Diversity Plus: CASM3C Assay for Interleukin-8 (IL8) Biomarker Activity (AID 2283042); settings: primary human coronary artery smooth muscle cells; actives raise or lower the signal;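 also: IL-8 protein level quantified by ELISA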
[12] = read-out: Human Leukocyte Antigen - DR isotype (HLADR), HLA-DRA (gene 3122); assay: BSK_CASM3C_HLADR: BioMAP Diversity Plus: CASM3C Assay for Human Leukocyte Antigen - DR isotype (HLADR) Biomarker Activity (AID 2283043); settings: primary human coronary artery smooth muscle cells; actives raise or lower the signal;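 also: cell-surface HLA-DR protein level quantified by ELISA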
[13] = read-out: Macrophage colony-stimulating factor (MCSF), CSF1 (gene 1435); assay: BSK_CASM3C_MCSF: BioMAP Diversity Plus: CASM3C Assay for Macrophage colony-stimulating factor (MCSF) Biomarker Activity (AID 2283044); settings: primary human coronary artery smooth muscle cells; actives raise or lower the signal;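 also: M-CSF protein amount quantified by ELISA after 24 h exposure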
[14] = read-out: Low-density lipoprotein receptor (LDLR), LDLR (gene 3949); assay: BSK_CASM3C_LDLR: BioMAP Diversity Plus: CASM3C Assay for Low-density lipoprotein receptor (LDLR) Biomarker Activity (AID 2283045); settings: primary human coronary artery smooth muscle cells; actives raise or lower the signal;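 also: LDLR protein level on the cell surface quantified by ELISA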
[15] = read-out: Monocyte Chemoattractant Protein-1 (MCP1), CCL2 (gene 6347); assay: BSK_CASM3C_MCP1: BioMAP Diversity Plus: CASM3C Assay for Monocyte Chemoattractant Protein-1 (MCP1) Biomarker Activity (AID 2283046); settings: primary human coronary artery smooth muscle cells; actives raise or lower the signal;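 also: MCP-1 level quantified by ELISA 24 h after dosing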
[16] = BSK_CASM3C_Proliferation: Cell Proliferation Assessment in the BioMAP Diversity Plus: CASM3C Assay (AID 2283047); settings: primary human coronary artery smooth muscle cells;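 also: sulforhodamine B total protein stain as relative cell number at 560 nm; sub-confluent cells exposed 48 h before staining; fitted both ways against DMSO so gain or loss of cell number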
[17] = read-out: Monokine induced gamma interferon (MIG), CXCL9 (gene 4283); assay: BSK_CASM3C_MIG: BioMAP Diversity Plus: CASM3C Assay for Monokine induced gamma interferon (MIG) Biomarker Activity (AID 2283048); settings: primary human coronary artery smooth muscle cells; actives raise or lower the signal;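 also: MIG protein level measured by ELISA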
[18] = read-out: serum amyloid A (SAA), SAA1 (gene 6288); assay: BSK_CASM3C_SAA: BioMAP Diversity Plus: CASM3C Assay for serum amyloid A (SAA) Biomarker Activity (AID 2283049); settings: primary human coronary artery smooth muscle cells; actives raise or lower the signal;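 also: SAA protein level quantified by ELISA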
[19] = BSK_CASM3C_SRB: Viability Assessment in the BioMAP Diversity Plus: CASM3C Assay (AID 2283050); settings: primary human coronary artery smooth muscle cells;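 also: total protein by SRB staining as cytotoxicity measure in parallel cultures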

Measured: AC50

C=C(C)C(=O)OCCOCCOCCOCCOC(=O)C(=C)C
active: [12] 1.44 µM
inactive: all other assays above

CC(C)(C)CC(C)(C)c1ccc(OCCOCC[N+](C)(C)Cc2ccccc2)cc1
inactive: [5] | [10]
active: [2] 7.35 µM | [3] 8.05 µM | [4] 8.97 µM | [6] 0.992 µM | [7] 5 µM | [8] 3.16 µM | [9] 8 µM | [11] 7.3 µM | [12] 6.1 µM | [13] 7.89 µM | [14] 8.21 µM | [15] 8.03 µM | [16] 7.66 µM | [17] 9.51 µM | [18] 5 µM | [19] 7.54 µM

CCC(C)c1cc([N+](=O)[O-])cc([N+](=O)[O-])c1OC(=O)OC(C)C (stereo unspecified)
active: [1] 9.93 µM | [2] 8.04 µM | [3] 11 µM | [4] 33 µM | [5] 13.6 µM | [6] 20 µM | [7] 33.7 µM | [8] 35 µM | [9] 34.1 µM | [10] 13.6 µM | [11] 4.74 µM | [12] 13.7 µM | [13] 32.7 µM | [14] 31.8 µM | [15] 32.3 µM | [16] 29.7 µM | [17] 30.7 µM | [18] 34.1 µM | [19] 25.8 µM

O=CN1CCOCC1
not listed: [5]
inactive: all other assays above

C=CC(C)(O)CCC=C(C)C (stereo unspecified)
inactive: [1] | [2] | [3] | [4] | [6] | [7] | [8] | [9] | [10] | [11] | [12] | [13] | [14] | [15] | [16] | [17] | [18] | [19]
active: [16] 4.81 µM

Cc1cc(CCC(=O)OCCOCCOCCOC(=O)CCc2cc(C)c(O)c(C(C)(C)C)c2)cc(C(C)(C)C)c1O
active: [3] 10.1 µM | [5] 17.8 µM
inactive: all other assays above

c1ccc(Oc2ccccc2)cc1
active: [2] 28.8 µM
inactive: all other assays above

CCCCCCC(CO)CCCC (stereo unspecified)
not listed: [5]
inactive: all other assays above

C=C(C)C(=O)OCCOCCOCCOC(=O)C(=C)C
active: [12] 0.0969 µM | [13] 0.016 µM
inactive: all other assays above

CS(=O)(=O)c1ccc(C2=C(c3ccccc3)C(=O)OC2)cc1
inactive: all assays above

CC(C)(N=C=O)c1cccc(C(C)(C)N=C=O)c1
inactive: all assays above
